The panel holds about 79,000 compounds, 15% with a hit somewhere; the sample as a whole holds those more often. A number with no mark means an inactive call. Activity calls are given as the source filed them. Cut-off read from the data, not from the text of the source: active = growth inhibition above about 70%; inactive = the rest.
assay: NCI Yeast Anticancer Drug Screen. Data for the mec2-1 strain (AID 157); details: S. cerevisiae mec2-1 strain, at 50.0 µM (retest, dose inferred, filed as 5.0), stronger effect = higher value
Summary of the method: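 Strain: mec2-1 (DNA repair/cell cycle alteration). Compound exposure, then growth measured; inhibition expressed relative to vehicle.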

| Structure (SMILES) | growth inhibition |
| --- | --- |
| CCC(c1ccc(O)c(C2CCCCC2)c1)C(CC)c1ccc(OC(=O)c2ccccc2)c(C2CCCCC2)c1 (configuration not stated) | 10% |
| CC(=O)c1csc2c1C(=O)c1scc(C(C)=O)c1C2=O | 49% |
| O=C1C2=Cc3ccccc3CCN2c2ccccc21 | -6% |
| Cc1cc(I)cc(I)c1O | 34% |
| NCCCSc1ccc(Br)cc1 | -5% |
| O=C1OC2(Cc3ccccc31)c1ccccc1-c1ccccc12 | -11% |
| Cc1occc1C(=S)Nc1ccc(Cl)c(C(=O)OCC2CC2)c1 | 5% |
| c1cc(C2=NCCN2)ccc1Nc1ccc(-c2cc3ccc(C4=NCCN4)cc3[nH]2)cc1 | 98% (active) |
| Cc1ccc(C)c(NC(=O)CC2SC(=Nc3ccccc3Cl)NC2=O)c1 (configuration not stated) | 60% |
| Cc1ccccc1[P+](C)(c1ccccc1C)c1ccccc1C | 78% (active) |
| Oc1ccc(CNCc2ccccc2)c2cccnc12 | 97% (active) |
| COC(=O)c1ccc(OC)cc1 | -3% |
| OCC(CO)C1c2cccc3ccc4cccc1c4c23 | 24% |
| CCC(CCCN(CC)CCc1ccccc1)OC(=O)c1cc(OC)c(OC)c(OC)c1 (configuration not stated) | 6% |
| O=[N+]([O-])c1ccc(-[n+]2ccc3ccccc3c2)c([N+](=O)[O-])c1 | 80% (active) |
| CN(C)CCC1(C2=CCCC2)CC/C(=C\c2ccccc2Cl)C1=O (configuration not stated) | 28% |
| CCOC(=O)CCC(NC(=O)c1ccc(NC(OC)c2nc3cc(C(F)(F)F)ccc3nc2-c2ccccc2)cc1)C(=O)OCC (configuration not stated) | 78% (active) |

Reference: PubChem BioAssay (NCI)
